According to the supplement of paper PMC11732987, “Enantioselective OTUD7B fragment discovery through chemoproteomics screening and high-throughput optimisation” (Communications Chemistry, 2025):

What was measured:
Test in all cases: log2 ratio of Biotin-Ahx-Ub-VS probe labelling (fragment/DMSO); higher = less target engagement (more negative = stronger competition), active = hit call of the paper (q ≤ 0.05, log2 ratio ≤ -1)
Details in all cases: compound concentration: 200 uM; treatment time: 3 h
USP42 = target: T1, USP42 (UniProt Q9H9J4)
T1 sequence (whole entry): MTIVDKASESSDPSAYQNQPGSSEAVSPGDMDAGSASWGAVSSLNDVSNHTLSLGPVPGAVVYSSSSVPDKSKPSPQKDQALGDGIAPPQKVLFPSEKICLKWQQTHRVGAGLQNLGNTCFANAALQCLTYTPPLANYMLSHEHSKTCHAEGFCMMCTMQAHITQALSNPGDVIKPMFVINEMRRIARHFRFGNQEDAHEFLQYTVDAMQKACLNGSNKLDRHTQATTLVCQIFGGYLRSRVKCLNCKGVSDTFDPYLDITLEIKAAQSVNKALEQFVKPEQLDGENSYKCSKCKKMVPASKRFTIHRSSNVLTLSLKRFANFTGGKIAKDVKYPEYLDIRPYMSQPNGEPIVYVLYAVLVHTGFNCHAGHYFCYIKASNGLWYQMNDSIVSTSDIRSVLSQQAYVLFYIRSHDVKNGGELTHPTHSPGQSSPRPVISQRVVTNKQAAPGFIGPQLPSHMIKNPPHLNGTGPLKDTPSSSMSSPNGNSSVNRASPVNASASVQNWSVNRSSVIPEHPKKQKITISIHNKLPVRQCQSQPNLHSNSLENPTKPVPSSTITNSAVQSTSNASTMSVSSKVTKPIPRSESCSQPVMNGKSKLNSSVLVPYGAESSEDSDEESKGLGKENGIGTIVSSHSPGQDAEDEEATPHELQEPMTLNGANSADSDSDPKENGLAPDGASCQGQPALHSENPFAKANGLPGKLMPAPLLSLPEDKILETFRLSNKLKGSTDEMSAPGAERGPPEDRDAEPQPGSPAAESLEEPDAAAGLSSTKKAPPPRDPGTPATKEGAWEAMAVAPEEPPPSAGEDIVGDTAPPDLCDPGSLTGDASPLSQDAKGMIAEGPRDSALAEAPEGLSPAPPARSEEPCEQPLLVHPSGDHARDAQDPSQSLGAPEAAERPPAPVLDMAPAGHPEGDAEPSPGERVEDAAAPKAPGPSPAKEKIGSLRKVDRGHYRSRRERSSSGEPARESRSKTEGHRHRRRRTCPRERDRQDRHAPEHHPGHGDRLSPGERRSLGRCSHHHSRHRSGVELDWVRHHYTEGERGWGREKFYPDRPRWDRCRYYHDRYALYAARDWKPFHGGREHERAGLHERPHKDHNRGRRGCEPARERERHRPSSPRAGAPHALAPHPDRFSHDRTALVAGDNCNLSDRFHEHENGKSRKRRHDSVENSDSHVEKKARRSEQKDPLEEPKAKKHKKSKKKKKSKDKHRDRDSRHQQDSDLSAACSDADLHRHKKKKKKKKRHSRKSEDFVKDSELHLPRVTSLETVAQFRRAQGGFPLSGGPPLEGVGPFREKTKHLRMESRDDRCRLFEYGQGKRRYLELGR
How it was run: (§1)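 Global-median-normalised Spectronaut label-free quantities were compared by unpaired t-test, and values are average log2 ratios of fragment over vehicle. Only proteins with ≥2 unique peptides were used. HEK293T lysate (495 µg per sample) was treated in triplicate with fragment at 200 µM or vehicle for 3 h and then with Biotin-Ahx-Ub-VS at 0.5 µM final for 1 h. Labelled DUBs were then NeutrAvidin-enriched, digested with LysC and trypsin, and run by diaPASEF LC-MS/MS.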

USP46 = USP46 (UniProt P62068)
How it was run: as §1

USP47 = target: T2, USP47 (UniProt Q96K76)
T2 sequence (whole entry): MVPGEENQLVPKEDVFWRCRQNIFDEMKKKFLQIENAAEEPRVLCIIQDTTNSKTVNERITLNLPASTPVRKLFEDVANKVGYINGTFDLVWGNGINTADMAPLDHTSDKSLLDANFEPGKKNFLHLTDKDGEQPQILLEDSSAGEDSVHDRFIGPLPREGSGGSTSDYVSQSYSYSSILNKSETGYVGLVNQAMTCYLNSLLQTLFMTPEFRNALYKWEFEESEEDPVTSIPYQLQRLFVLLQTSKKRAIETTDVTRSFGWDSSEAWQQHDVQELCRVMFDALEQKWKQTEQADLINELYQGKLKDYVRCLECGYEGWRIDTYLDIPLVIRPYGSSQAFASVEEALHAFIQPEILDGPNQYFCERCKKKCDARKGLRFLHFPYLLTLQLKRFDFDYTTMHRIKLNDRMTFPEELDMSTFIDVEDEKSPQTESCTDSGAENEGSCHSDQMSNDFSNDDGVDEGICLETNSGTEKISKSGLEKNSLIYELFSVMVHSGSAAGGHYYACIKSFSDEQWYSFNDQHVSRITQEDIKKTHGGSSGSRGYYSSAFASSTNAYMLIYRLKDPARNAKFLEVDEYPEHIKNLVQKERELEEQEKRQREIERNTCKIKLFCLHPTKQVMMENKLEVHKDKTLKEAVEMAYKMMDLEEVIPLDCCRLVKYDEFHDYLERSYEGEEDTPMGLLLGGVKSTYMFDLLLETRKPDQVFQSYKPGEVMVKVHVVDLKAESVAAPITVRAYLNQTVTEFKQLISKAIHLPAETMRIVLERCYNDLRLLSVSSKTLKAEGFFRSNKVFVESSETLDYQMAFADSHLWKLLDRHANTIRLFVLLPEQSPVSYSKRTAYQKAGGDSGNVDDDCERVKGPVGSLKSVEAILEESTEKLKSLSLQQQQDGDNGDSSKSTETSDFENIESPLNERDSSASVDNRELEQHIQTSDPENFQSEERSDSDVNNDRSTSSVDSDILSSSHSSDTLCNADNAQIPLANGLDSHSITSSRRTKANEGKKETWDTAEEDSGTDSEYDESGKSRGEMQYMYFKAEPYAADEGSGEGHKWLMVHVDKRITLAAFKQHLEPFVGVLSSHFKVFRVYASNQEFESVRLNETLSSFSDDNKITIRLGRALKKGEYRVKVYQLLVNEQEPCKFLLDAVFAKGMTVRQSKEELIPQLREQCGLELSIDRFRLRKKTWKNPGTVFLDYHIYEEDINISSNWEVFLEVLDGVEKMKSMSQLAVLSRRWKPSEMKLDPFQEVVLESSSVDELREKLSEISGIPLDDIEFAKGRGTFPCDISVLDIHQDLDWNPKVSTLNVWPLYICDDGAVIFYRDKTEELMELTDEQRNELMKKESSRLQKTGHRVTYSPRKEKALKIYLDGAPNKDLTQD
How it was run: as §1

USP48 = target: T3, USP48 (UniProt Q86UV5)
T3 sequence (whole entry): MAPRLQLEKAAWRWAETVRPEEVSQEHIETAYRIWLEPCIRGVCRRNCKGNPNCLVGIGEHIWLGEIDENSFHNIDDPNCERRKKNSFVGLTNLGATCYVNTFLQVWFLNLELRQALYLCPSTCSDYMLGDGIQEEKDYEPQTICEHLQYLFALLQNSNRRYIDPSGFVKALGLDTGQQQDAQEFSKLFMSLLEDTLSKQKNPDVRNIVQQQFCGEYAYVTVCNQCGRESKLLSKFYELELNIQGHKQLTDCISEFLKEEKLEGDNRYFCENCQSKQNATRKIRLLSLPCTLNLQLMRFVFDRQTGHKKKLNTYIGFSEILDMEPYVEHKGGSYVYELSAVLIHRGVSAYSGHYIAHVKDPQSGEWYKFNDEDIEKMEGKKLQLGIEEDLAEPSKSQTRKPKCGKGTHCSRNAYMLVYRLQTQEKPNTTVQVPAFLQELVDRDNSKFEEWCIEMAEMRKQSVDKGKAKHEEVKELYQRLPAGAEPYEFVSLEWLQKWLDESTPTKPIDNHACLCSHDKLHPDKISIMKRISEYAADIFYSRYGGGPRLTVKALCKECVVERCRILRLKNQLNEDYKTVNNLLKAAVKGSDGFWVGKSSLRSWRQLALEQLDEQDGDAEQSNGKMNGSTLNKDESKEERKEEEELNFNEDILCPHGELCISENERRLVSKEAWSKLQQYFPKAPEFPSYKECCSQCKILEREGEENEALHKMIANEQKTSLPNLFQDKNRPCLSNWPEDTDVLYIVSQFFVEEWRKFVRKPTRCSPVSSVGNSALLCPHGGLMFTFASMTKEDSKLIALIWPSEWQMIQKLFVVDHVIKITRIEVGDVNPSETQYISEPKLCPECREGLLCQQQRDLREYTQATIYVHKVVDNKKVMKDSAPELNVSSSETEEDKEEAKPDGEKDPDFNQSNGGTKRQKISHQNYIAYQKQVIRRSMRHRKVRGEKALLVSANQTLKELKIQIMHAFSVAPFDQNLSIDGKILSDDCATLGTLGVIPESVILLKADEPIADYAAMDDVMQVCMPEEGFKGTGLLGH
How it was run: as §1

USP5 = target: T4, USP5 (UniProt P45974)
T4 sequence (whole entry): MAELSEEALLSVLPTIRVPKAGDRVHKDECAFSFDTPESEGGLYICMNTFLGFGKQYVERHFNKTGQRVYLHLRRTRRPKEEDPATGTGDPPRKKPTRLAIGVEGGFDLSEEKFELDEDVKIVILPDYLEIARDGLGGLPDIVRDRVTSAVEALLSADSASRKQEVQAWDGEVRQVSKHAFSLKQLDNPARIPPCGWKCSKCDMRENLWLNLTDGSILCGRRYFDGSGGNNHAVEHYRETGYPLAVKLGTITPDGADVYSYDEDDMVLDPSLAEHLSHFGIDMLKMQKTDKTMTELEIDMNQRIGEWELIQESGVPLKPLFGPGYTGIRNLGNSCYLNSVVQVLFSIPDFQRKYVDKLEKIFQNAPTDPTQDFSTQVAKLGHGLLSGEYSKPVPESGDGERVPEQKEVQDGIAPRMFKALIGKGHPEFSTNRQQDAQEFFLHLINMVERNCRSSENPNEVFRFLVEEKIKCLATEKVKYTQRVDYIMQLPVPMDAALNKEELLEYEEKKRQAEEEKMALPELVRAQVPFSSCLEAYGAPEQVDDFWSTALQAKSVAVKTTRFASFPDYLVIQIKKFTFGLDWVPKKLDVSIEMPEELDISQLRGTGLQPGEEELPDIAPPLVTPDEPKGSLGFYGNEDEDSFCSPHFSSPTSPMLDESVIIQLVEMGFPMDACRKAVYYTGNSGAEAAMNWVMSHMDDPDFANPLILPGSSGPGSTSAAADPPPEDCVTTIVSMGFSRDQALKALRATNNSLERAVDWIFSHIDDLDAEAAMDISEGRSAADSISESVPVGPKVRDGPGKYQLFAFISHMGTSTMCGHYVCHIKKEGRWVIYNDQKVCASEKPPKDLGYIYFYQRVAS
How it was run: as §1

USP54 = USP54 (UniProt Q70EL1)
How it was run: as §1

USP7 = USP7 (UniProt Q93009)
How it was run: as §1

USP8 = target: T5, USP8 (UniProt P40818)
T5 sequence (whole entry): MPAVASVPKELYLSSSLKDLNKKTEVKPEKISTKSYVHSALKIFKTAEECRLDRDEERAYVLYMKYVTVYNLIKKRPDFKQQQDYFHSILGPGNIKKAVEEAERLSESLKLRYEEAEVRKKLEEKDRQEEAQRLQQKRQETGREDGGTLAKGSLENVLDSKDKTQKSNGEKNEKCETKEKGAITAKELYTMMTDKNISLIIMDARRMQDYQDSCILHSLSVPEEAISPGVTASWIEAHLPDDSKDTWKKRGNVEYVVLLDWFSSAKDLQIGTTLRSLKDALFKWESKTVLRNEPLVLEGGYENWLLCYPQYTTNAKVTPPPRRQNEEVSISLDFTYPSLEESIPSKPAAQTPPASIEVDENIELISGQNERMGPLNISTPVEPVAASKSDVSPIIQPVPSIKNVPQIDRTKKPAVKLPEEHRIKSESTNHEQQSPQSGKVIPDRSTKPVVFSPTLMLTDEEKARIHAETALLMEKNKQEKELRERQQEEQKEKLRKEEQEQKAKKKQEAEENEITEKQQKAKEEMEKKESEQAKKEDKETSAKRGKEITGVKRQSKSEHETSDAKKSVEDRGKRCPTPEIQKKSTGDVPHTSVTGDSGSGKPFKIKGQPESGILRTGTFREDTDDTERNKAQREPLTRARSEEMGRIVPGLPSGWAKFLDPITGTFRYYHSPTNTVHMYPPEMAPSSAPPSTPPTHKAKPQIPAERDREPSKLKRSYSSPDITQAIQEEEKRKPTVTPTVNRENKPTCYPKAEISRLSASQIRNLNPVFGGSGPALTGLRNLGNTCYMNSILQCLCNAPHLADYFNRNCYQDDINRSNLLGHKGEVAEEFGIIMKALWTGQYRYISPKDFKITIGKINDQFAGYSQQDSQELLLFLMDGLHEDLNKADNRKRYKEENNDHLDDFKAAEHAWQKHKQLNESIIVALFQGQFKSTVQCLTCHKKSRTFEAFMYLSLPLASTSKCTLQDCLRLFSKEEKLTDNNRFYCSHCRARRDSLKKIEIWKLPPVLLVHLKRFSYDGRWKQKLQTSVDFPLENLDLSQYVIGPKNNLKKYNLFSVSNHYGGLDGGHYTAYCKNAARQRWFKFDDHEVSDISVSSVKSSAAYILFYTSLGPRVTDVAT
How it was run: as §1

USP9X = USP9X (UniProt Q93008)
How it was run: as §1

UniProt O00487 = target: UniProt O00487
How it was run: as §1

Measured: log2 ratio of Biotin-Ahx-Ub-VS probe labelling

Chain of USP9X (Q93008 whole entry): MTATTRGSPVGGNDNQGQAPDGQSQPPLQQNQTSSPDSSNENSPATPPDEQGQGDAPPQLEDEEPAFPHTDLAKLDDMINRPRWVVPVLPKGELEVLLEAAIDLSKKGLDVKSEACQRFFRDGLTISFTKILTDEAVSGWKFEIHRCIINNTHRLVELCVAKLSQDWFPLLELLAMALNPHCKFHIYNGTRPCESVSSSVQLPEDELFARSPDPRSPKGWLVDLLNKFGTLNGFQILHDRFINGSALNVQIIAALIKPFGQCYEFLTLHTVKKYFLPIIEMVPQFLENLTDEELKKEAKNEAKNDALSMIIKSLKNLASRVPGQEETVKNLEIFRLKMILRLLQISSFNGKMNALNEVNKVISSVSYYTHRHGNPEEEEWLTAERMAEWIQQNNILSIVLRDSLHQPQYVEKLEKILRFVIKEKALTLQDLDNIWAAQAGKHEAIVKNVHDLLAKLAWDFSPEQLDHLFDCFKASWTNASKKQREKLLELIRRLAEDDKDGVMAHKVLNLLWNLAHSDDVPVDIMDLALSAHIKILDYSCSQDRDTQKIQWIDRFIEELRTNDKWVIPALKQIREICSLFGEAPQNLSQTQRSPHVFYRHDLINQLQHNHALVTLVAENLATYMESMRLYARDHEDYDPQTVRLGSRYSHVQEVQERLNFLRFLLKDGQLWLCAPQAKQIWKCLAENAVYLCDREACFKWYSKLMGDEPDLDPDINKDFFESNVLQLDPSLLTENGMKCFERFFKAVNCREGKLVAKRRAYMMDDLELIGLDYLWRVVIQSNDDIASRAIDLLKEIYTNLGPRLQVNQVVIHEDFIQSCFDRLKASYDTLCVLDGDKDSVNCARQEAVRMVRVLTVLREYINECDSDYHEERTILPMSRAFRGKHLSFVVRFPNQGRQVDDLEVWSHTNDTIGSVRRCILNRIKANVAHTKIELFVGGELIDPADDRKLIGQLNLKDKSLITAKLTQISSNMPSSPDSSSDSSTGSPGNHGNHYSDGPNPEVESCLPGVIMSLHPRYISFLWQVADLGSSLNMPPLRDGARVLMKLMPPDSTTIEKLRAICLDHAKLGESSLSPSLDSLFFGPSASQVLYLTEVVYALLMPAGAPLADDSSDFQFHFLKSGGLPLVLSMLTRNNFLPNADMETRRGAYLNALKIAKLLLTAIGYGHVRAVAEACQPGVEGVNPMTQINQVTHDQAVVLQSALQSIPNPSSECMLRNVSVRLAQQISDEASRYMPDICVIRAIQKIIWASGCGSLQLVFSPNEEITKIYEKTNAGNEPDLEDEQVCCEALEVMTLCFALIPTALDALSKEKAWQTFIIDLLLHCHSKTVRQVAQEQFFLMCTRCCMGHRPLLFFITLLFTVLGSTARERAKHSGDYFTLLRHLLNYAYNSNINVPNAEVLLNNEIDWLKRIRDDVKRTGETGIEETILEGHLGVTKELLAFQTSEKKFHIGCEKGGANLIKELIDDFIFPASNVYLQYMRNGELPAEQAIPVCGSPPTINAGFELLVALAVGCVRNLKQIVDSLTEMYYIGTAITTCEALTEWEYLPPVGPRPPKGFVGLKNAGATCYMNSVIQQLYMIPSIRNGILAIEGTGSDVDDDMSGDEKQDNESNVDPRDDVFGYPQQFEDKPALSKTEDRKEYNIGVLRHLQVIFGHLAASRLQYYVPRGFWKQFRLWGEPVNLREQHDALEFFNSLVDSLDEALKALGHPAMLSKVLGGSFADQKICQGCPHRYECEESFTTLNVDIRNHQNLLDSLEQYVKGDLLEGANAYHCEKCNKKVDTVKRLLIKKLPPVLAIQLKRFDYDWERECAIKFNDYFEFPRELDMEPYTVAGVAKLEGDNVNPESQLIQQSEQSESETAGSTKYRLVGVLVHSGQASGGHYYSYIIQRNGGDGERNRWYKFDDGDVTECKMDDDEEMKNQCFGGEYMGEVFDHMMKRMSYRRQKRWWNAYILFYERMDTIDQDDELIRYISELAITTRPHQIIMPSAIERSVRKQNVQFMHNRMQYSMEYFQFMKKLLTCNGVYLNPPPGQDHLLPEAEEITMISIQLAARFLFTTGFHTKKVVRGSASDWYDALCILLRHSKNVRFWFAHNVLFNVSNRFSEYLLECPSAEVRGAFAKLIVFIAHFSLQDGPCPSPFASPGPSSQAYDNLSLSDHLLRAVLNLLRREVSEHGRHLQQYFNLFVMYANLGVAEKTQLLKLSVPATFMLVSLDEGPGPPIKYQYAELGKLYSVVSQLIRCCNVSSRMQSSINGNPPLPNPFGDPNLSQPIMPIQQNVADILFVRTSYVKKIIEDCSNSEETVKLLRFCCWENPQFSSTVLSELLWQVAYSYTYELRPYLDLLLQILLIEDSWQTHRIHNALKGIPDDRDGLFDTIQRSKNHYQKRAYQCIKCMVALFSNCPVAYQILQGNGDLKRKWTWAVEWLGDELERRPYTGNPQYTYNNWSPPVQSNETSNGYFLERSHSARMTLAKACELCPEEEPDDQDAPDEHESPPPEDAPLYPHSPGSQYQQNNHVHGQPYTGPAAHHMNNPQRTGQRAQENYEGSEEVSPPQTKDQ
Chain of USP46 (P62068 whole entry): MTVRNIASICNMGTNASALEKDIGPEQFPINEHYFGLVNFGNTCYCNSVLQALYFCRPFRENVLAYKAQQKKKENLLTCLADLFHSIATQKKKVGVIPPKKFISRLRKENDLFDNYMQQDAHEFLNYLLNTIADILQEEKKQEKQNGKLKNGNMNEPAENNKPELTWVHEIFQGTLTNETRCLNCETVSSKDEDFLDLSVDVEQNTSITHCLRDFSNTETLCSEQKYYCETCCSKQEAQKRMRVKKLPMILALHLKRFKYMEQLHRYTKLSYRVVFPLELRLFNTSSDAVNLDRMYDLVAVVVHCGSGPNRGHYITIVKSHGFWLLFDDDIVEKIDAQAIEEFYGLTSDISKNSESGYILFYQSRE
Chain of USP54 (Q70EL1 whole entry): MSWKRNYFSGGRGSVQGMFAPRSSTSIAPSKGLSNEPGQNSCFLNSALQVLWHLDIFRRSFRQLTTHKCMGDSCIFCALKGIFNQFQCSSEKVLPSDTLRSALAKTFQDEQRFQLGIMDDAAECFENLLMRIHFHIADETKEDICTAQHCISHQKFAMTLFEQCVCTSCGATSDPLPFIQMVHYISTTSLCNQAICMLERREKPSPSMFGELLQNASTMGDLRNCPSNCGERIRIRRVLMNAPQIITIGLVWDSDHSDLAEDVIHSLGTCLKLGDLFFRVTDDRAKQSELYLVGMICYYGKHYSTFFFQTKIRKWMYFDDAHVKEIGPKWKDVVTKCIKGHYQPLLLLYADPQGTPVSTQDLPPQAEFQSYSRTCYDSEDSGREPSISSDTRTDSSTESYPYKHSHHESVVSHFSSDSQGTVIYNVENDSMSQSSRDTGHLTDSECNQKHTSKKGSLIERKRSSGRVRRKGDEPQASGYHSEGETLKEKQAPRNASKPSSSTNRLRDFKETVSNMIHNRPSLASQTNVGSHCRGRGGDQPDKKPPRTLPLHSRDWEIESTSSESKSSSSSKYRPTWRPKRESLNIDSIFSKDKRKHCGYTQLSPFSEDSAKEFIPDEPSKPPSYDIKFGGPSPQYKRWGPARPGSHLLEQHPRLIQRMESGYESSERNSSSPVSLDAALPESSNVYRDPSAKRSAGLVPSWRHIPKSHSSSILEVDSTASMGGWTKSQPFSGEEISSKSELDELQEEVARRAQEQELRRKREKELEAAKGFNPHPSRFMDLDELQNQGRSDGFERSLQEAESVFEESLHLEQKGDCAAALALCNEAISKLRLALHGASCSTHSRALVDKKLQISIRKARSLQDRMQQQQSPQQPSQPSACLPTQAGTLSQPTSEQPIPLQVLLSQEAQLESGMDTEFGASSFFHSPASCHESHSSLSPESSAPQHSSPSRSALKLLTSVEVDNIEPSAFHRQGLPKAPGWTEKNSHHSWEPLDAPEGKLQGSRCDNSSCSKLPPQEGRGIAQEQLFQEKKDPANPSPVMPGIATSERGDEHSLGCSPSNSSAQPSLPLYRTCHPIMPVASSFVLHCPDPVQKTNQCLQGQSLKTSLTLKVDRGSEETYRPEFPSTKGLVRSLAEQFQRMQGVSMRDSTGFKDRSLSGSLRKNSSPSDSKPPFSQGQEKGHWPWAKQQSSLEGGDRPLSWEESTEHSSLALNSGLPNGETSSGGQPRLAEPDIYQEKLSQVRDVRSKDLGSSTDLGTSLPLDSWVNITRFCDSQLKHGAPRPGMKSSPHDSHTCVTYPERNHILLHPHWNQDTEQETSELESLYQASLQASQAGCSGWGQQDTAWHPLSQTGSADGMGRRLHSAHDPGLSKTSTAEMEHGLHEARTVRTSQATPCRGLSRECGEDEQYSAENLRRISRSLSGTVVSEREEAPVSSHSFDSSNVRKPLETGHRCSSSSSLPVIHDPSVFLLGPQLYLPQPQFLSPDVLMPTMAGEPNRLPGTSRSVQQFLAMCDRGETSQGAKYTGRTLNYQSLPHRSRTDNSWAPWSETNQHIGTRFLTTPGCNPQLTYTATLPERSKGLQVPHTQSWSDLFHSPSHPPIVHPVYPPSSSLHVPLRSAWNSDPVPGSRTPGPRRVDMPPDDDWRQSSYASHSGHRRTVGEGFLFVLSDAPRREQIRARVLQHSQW
Chain of UniProt O00487 (O00487 whole entry): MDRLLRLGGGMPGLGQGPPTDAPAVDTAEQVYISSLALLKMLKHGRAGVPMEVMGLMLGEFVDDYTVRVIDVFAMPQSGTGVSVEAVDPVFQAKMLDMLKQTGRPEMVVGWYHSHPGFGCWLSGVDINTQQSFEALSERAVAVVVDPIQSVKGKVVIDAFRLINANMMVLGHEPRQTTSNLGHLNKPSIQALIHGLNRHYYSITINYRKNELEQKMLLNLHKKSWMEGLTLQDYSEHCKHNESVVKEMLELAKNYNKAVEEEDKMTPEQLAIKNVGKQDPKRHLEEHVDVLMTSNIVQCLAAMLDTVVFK

Cl.O=C(CCl)NCc1ccnc(Oc2ccccc2F)c1
inactive: USP42 -0.336 | USP46 0.0702 | USP47 -0.71 | USP48 -0.278 | USP5 0.126 | USP54 0.365 | USP7 -0.357 | USP8 -0.181 | USP9X -0.17 | UniProt O00487 0.13
